Bioassay records deposited in PubChem BioAssay by National Center for Advancing Translational Sciences (NCATS).
The list is not random: actives were taken first. Their share in the collection is about 3.7%.
miR-21 reporter = qHTS Assay for Modulators of miRNAs and/orActivators of miR-21; HeLa miR-21 FLuc reporter, luciferase, 48 h; Potency, µM (top dose mostly 38.3 µM), without a hit: at the top dose activity change, positive = activation, hits mostly activators; 340,000 tested, under 10 active; AID 2288, 2010;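 also: % of control where 0% means no effect; miR-21 action dims this reporter so a rising signal means less miR-21 action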
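HeLa cells stably expressing CMV-driven firefly luciferase with a downstream miR-21 binding sequence, endogenously expressing miR-21, were treated with titrations (up to about 40uM final) for 48 hours at 37 degree Celsius. Luciferase luminescence was read after lysis.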
Nrf2 inh = Nrf2 qHTS screen for inhibitors; A549 ARE-Fluc reporter, luciferase luminescence, 18-24 h; Potency, µM (titrated, usually from 46 µM), for the others: at the highest dose activity change, negative = inhibition, most hits filed as inhibitors; 2.1% of 360,000 active; AID 504444, 2011; also: potency is read from the fitted curve at half-maximal effect; % is scaled to controls: 0 for no effect and ±100 for the full control effect; nearly all actives have a fitted effect of over 60% in size
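A549 ARE_Fluc cells, 5000/well, 5% FBS OPTI-MEM; compounds in dose-response, 18-24 h at 37 °C/5% CO2; CellTiter-Fluor viability read (Ex 405/Em 525), then BugLite luciferase luminescence = Nrf2 activity.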
IL2 activator = qHTS of IL-2 Activators; IL-2 activation reporter assay, cell-based qHTS; stimulated with anti-CD3/CD4/CD28 beads; in transgenic mouse T cells; AID 652025, 2013; activation, % (series mostly up to about 46 µM); 0.065% of 360,000 active; in the data active = activation above about 50%; inconclusive = mostly about 30% to 49%; also: 0% is about no effect
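EGFP and DsRed fluorescence is measured by plate cytometry in unstimulated transgenic mouse T cells exposed to compound for 60 minutes, then stimulated 18 hours at 37 degrees C with anti-CD3/anti-CD4 beads plus anti-CD28.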
A549 viability = Nrf2 qHTS screen for inhibitors: counterscreen for cytotoxicity | AID 504648, 2011 | 0.16% of 390,000 active | A549 ARE-Fluc cells, CellTiter-Fluor viability, 18-24 h | Potency, µM (top dose mostly 46 µM), inactives show at the highest dose activity change, negative = cytotoxicity, usual class: inhibitors; also: potency is read from the fitted curve at half-maximal effect; % is scaled to controls: 0 for no effect and ±100 for the full control effect
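A549 ARE-Fluc cells in 5% FBS OPTI-MEM, 5000 cells/well, rested 2 h then exposed to compounds in concentration-response for 18-24 h at 37 °C. Viability by CellTiter-Fluor fluorescence (Ex 405/Em 525) after 30 min; luciferase luminescence (BugLite, 15 min, RT) read afterwards.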
Nrf2 activator = qHTS of Nrf2 Activators | AREc32 ARE-luciferase reporter (MCF7-derived line), luminescence, 24 h | Potency, µM (series often up to 46.1 µM), for inactives: at the top dose activation, actives largely listed as activators | 0.31% of 410,000 active | AID 624171, 2012; also: potency is read from the fitted curve at half-maximal effect; % of control where 0% means no effect; nearly all actives have a fitted effect of over 65% in size
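AREc32 cells carrying an ARE-driven firefly luciferase reporter were seeded at 1000 cells/well in OPTI-MEM with 5% FBS, then exposed to compound for 24 hr at 37 deg C. Luminescence was read with Steady-Glo after 30 min at RT.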
ClpP mod = qHTS Assay for Activators of ClpP. 1.9% of 340,000 active. purified B. subtilis ClpP, FRET peptide cleavage, 20 min. Potency, µM (titrated, usually from 57.5 µM), inactives show at the highest dose activity change, negative = active. AID 651965, 2013. ATP-dependent Clp protease proteolytic subunit (Bacillus subtilis (strain 168)), P80244; active = well fitted falling curve with a large enough effect; inconclusive = small, poorly fitted or top-dose-only effect; inactive = no such curve, though single readings can be large or run the other way; also: potency is read from the fitted curve at half-maximal effect; the source files actives as falling curves though it sought activators and does not explain the sign; nearly all actives have a fitted effect of over 65% in size
Target sequence (P80244 whole entry, looked up): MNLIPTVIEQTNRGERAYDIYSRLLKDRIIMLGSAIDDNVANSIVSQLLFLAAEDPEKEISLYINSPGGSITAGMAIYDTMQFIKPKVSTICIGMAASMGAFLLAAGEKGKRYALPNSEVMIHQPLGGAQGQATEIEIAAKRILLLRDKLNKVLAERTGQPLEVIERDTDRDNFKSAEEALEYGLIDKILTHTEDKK
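Buffer: 100 mM Tris/HCl pH8, 100 mM KCl, 0.05% low protease BSA, 2.5% glycerol, 0.01% Tween-20. ClpP 10 microg/mL final; 20 min RT; delta FRET normalized to ADEP and DMSO controls.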
Starred values were filed as active, the others as inactive; ? = inconclusive; nt = not tested or not shown; [ ] = remark or other dose. Unless noted, calls follow the shape of the dose curve; as a rule, active = well fitted curve in the direction sought with a large enough effect; inconclusive = small, poorly fitted or top-dose-only effect, or another doubt; inactive = no such curve, though single readings can be large; an effect the other way counts as inactive or inconclusive.

SMILES	miR-21 reporter	Nrf2 inh	IL2 activator	A549 viability	Nrf2 activator	ClpP mod
COc1ccc(OC)c(/C=N/NC(=O)CCc2ccc(O)c(O)c2)c1	0%	12%	0	3%	2%[9.22 µM]	8.9µM*
COc1cccc(/C=N/NC(=O)CC2C(=O)NN=C2C)c1OC (stereo unspecified)	-6%	3%	-2	-10%	0%	?
CCC(C)(C)NC(=O)c1ccc(Sc2nncn2C)c([N+](=O)[O-])c1	-7%	17%	-1	4%	0%	1%
O=C(Cn1c(=O)c(C(F)(F)F)nc2ccccc21)Nc1ccc(Br)cc1F	-1%	1%	nt	2%	-1%	-4%
CCn1c(/C=C/c2ccc(F)cc2)nc2ccccc2c1=O	-8%	6%	0	7%	22%	-2%
CCCN(CCC)CCNC(=O)C1CCN(c2nc3ccc(CC)cc3s2)CC1	17%	25%[9.27 µM]	nt	6%	7%	-4%
O=C(Cn1cc(S(=O)(=O)Cc2ccc(F)cc2)c2ccccc21)NCc1ccccc1	-2%	-9%	nt	8%	0%	-1%
O=S(=O)(CC(CN1CCCCC1)N1CCCCC1)c1ccccc1 (stereo unspecified)	?	18µM*	0	?	0%	1%
COc1ccc(Nc2nc(N3CCCC3)c3ccccc3n2)cc1	29%	?	-7	-16%	-2%	1%
Cc1ccc(-n2nc(C)c(NC(=O)COC(=O)c3ccccc3NCCO)c2C)cc1	nt	-19%	-3	-8%	2%	28µM*
CCOc1ccc2[nH]c(=O)c(CN(Cc3ccccc3OC)C(=O)c3ccccc3)cc2c1	0%	nt	0	-16%	0%	32µM*
NC(=O)c1cccc(-c2cnc(N)c(C(=O)c3cccnc3)n2)c1	nt	?	0	?	-2%	-7%
CCc1cccc(C)c1NC(=O)CN1C(=O)c2c(c3ccccc3n2C)C1c1ccc(OC)cc1 (stereo unspecified)	11%	-14%	nt	-4%	4%	25µM*
O=[S+]([O-])(NC[C@H]1CCC[C@H](CN[S+](=O)([O-])c2c(F)cccc2F)C1)c1ccc2c(c1)OCCO2	nt	-15%	nt	-12%	nt	nt
CCn1cc(-c2cc(C(=O)O)c3ccccc3n2)cn1	27%	18µM*	-1	-4%	4%	nt
Cc1ccc(NC(=O)C2CCN(S(=O)(=O)c3c(C)noc3/C=C/c3ccco3)CC2)nc1	-6%	16µM*	1	-1%	19%	-7%
C=CCC(Nc1ccccc1)C12C=CC(O1)C(C(=O)OC)=C2C(=O)OC (stereo unspecified)	6%	?	-1	-19%	11µM*	0%
CCc1nc(-c2cc3ccc(C)cc3[nH]c2=O)no1	-35%	7%	0	nt	0%	14µM*
CCOc1ccccc1CNC(=O)CCCn1nc(C)c2sc3ccccc3c2c1=O	-9%	?	nt	1%	0%	-7%
CC1=Nc2cc(C(=O)NC3CCCCC3)ccc2Sc2ccc(Cl)cc21	21%	nt	nt	-12%	1%	-1%
COc1cccc(CNCc2cccn2-c2nnc(N3CCN(c4ccccc4)CC3)s2)c1	16%	?	nt	-26%	4%	-6%
COc1ccc(C(=O)CC2(O)C(=O)N(Cc3cccc(C(F)(F)F)c3)c3ccccc32)cc1 (stereo unspecified)	23%	?	nt	-11%	0%	1%
Cc1c(C)n(Cc2ccccc2)c2ccc(C(=O)NC(C)c3ccccc3)cc12 (stereo unspecified)	-3%	-6%	nt	-5%	9%	?
COc1cc(OC)c(NC(=O)Cn2cnc3sc(C)c(S(=O)(=O)N4CCN(C)CC4)c3c2=O)cc1Cl	4%	?	nt	1%	4%	-4%
